Bioassay records deposited in PubChem BioAssay by National Center for Advancing Translational Sciences (NCATS).
A selection: hits, their analogues and other compounds. The true share with any hit is near 12%.
Sm TGR inh – inhibitors of Schistosoma mansoni thioredoxin glutathione reductase. Q962Y6. purified TGR, DTNB reduction, TNB absorbance 405 nm. Potency, µM (doses to about 114 µM), without a hit: at the top dose activity change, negative = inhibition, most hits filed as inhibitors. actives 3% (n = 360,000). AID 485364; note: % is set by controls: 0 for no effect and ±100 for the full control effect; nearly all actives have a fitted effect of over 60% in size
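First, TGR (20 nM dispensed) and NADPH were mixed with compound. Second, a 15 min room-temperature incubation followed. Third, further NADPH and then DTNB were added to start the reaction. Finally, TNB absorbance was monitored kinetically.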
Pf growth 96h – inhibits malaria parasite growth, 96 h; P. falciparum luciferase reporter growth, 96 h; Potency, µM (series often up to 28.7 µM), without a hit: at the highest dose activity change, negative = inhibition, hits mostly inhibitors; actives 6.9% (n = 320,000); AID 504834; note: % is set by controls: 0 for no effect and ±100 for the full control effect
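Two-generation exposure (96 h) targets delayed-death phenotype. Reporter parasites carrying integrated firefly luciferase, in red cells at 2% hematocrit and 0.05% parasitemia final, kept at 37 C, 5% CO2; luminescence loss indicates inhibition.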
SARS PLP yeast – SARS-CoV PLP inhibition in yeast | S. cerevisiae expressing SARS-CoV PLpro, growth rescue | Potency, µM (top dose mostly 32.9 µM), inactives show at the top dose activity, positive = growth rescue, most hits filed as activators | actives 0.19% (n = 330,000) | AID 485353; calls by dose curve; note: 0% is about no effect; nearly all actives have a fitted effect of over 55% in size
AmpC inh detg – AmpC beta-lactamase inhibition with detergent present; Potency, µM (doses to about 114 µM), without a hit: top-dose activity change, negative = inhibition, hits mostly inhibitors; AmpC hydrolysis of nitrocefin, absorbance 480 nm, 0.01% Triton; actives 0.041% (n = 370,000); P00811; AID 485294;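 note: 0% = no-compound wells and -100% = no-enzyme wells; nearly all actives have a fitted effect of over 25% in size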
Target sequence (P00811 whole entry, looked up): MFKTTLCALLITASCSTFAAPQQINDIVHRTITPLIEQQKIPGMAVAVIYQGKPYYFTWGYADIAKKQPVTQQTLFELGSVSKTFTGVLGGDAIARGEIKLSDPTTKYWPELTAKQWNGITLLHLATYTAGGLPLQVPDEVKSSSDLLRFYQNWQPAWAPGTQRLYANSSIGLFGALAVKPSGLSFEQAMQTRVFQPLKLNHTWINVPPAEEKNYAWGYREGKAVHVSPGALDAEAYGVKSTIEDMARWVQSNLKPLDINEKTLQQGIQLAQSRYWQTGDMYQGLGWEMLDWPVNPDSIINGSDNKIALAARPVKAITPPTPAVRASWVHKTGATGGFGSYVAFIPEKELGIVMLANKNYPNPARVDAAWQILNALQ
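AmpC (5.3 nM in the dispensed reagent) in 20 mM phosphate pH 7.0 with 0.01% (detergent screen) or 0.0001% Triton X-100 was preincubated with compounds for 15 min at room temperature. Nitrocefin was then added from an 800 uM solution, and hydrolysis was followed at 480 nm.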
Pf growth 48h – inhibits P. falciparum growth in the first generation, 48 h; P. falciparum luciferase growth in erythrocytes, 48 h; Potency, µM (titrated, usually from 28.7 µM), for the others: at the top dose activity change, negative = inhibition, most hits filed as inhibitors; actives 5.9% (n = 310,000); note: % is set by controls: 0 for no effect and ±100 for the full control effect
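Firefly luciferase activity from engineered P. falciparum reports growth; inhibitors lower the luminescent signal. Cultures contained 2% hematocrit erythrocytes at 0.1% final parasitemia.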
AmpC inh no detg – AmpC beta-lactamase inhibition without detergent | P00811 | actives 0.52% (n = 330,000) | AmpC nitrocefin hydrolysis, absorbance 480 nm, 0.0001% Triton | Potency, µM (highest dose often 57.1 µM), for inactives: at the top dose activity change, negative = inhibition, hits mostly inhibitors;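 note: plate controls were no compound for no effect and no enzyme for full effect; nearly all actives have a fitted effect of over 20% in size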
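AmpC (5.3 nM in the dispensed reagent) in 20 mM phosphate pH 7.0 with 0.01% (detergent screen) or 0.0001% Triton X-100 was preincubated with compounds for 15 min at room temperature. Nitrocefin was then added from an 800 uM solution, and hydrolysis was followed at 480 nm.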
Starred values were filed as active, the others as inactive; u = inconclusive; x = not tested or not shown; [ ] = dose if it differs, or a comment. Unless noted, calls come from the whole dose curve; as a rule, active = well fitted curve in the direction sought with a large enough effect; inconclusive = small, poorly fitted or top-dose-only effect, or another doubt; inactive = no such curve, though single readings can be large; an effect the other way counts as inactive or inconclusive. Potency is the fitted concentration of half-maximal effect.

SMILES	Sm TGR inh	Pf growth 96h	SARS PLP yeast	AmpC inh detg	Pf growth 48h	AmpC inh no detg
Clc1cccc(CSc2nnc(-c3ccccn3)n2Cc2ccco2)c1	39.8µM*	u	-26.4%	-15.0%	u	16.7%
COc1ccccc1C(=O)NCC(=O)NNC(=O)C1COc2ccccc2O1 (centres undefined)	-2.8%	10.0%	1.6%	-16.0%	-8.1%	-27.9%
COc1ccc(S(=O)(=O)N2CCCC2)cc1NC(=O)c1ccccc1	-5.8%	11.7µM*	8.9%	-2.8%	2.8%	-2.8%
Cc1cc(O)c(C(c2ccccc2)N2CCN(C)CC2)c(=O)n1Cc1ccco1 (centres undefined)	5.62µM*	x	x	-0.3%	x	x
Cc1cc(C(=O)Nc2ccc(N3CCCC3)c(Cl)c2)ccc1[N+](=O)[O-]	5.4%	9.28µM*	1.5%	-7.1%	7.9%	-28.8%
Cc1onc(-c2c(F)cccc2Cl)c1C(=O)NCc1ccco1	-6.4%	1.47µM*	-9.3%	6.9%	-10.3%	-15.3%
Cc1ccc(NC2=CC(=O)CC(c3ccccc3)C2)cc1 (centres undefined)	0.0%	u	3.0%	-7.2%	u	-24.0%
COc1cc2c(cc1NC(=O)CN1CCN(S(=O)(=O)c3ccc(C)cc3)CC1)oc1ccccc12	-5.9%	17.5%	x	-4.1%	5.8%	x
N#CC1(NC(=O)COC(=O)c2ccccc2[N+](=O)[O-])CCCCC1	-1.3%	-15.2%	1.6%	-1.6%	31.8%	-7.8%
Cc1csc(NC(=O)c2c(-c3c(Cl)cccc3Cl)noc2C)n1	-16.5%	x	6.8%	1.2%	u	-34.2%
COc1cccc(CNc2cc(CSc3ccc(Cl)cc3)nc(C)n2)c1	2.3%	u	1.7%	7.1%	x	57.6%
CCCS(=O)(=O)c1nc(S(=O)(=O)c2ccc(C)cc2)c(N2CCC(C(N)=O)CC2)s1	44.7µM*	10.4µM*	-0.8%	-9.1%	-6.9%	47.8%
O=C(c1cccc(Cl)c1)N1CCCC(c2ccc(Cl)cc2)=N1	0.1%	3.7µM*	-34.1%	-12.1%	u	16.1%
O=C(CCN1C(=O)/C(=C/c2cccs2)SC1=S)Nc1ccccn1	-0.9%	u	0.2%	-1.9%	u	-36.0%
O=C(Nc1nnc(-c2ccc(F)cc2)o1)c1ccc(S(=O)(=O)N2CCOCC2)cc1	3.7%	3.29µM*	-4.5%	-10.7%	u	-33.3%
CCOc1ccc(NC(=O)NCc2ccc3c(c2)CCN3C(C)=O)cc1	-10.0%	x	x	-3.3%	x	x
COc1ccc2c(Sc3ccccc3)c(C(=O)NCCCN3CCCCC3)[nH]c2c1	4.3%	x	x	23.7%	x	x
CCc1cccc(NC(=O)Cn2c(-c3ccccc3)cc(C(C)=O)c2C)c1	-18.0%	-19.0%	13.3%	-12.5%	u	-44.0%
COc1ccc(CNc2cccc3[nH]c(C(F)(F)F)nc23)cc1OC	20µM*	-10.6%	0.0%	3.3%	1.47µM*	-11.5%
Cc1cc(C=C2C(=O)c3ccccc3C2=O)c(C)n1C	-18.2%	4.65µM*	-38.3%	3.0%	-18.3%	-22.5%
COc1ccc(C2CC(c3ccc(F)cc3)n3nc(NC(=O)c4ccco4)nc3N2)cc1 (centres undefined)	1.5%	-19.7%	-0.7%	-1.0%	5.4%	-2.4%
CCN1C(=O)[C@@H]2[C@@H](c3ccc(SC4CCCCC4)cc3)N3CCC[C@@]3(C(=O)OC)[C@@H]2C1=O	-1.8%	9.28µM*	1.2%	-0.1%	13.1µM*	212.1%
CSc1ccc(S(=O)(=O)N2CCC(C(=O)NCc3ccccn3)CC2)cc1	0.3%	11.7µM*	-5.3%	1.3%	-6.7%	21.7%
COc1ccc(-c2cnnc(N/N=C/c3ccc(O)c(OC)c3)n2)cc1	-6.7%	5.22µM*	14.9%	-13.5%	-11.0%	-22.4%
Cc1csc(SC(C)C(=O)NCC2CCCCC2)n1 (centres undefined)	3.8%	u	1.6%	-3.7%	13.9%	145.5%
SMILES	Sm TGR inh	Pf growth 96h	SARS PLP yeast	AmpC inh detg	Pf growth 48h	AmpC inh no detg
O=C(CCn1nc(-c2ccc(Cl)cc2)ccc1=O)N1CCN(c2ccc(F)cc2)CC1	2.7%	14.3%	-2.9%	0.2%	u	216.4%
CCn1cc(/C=C/C(=O)Nc2ccn(Cc3c(F)c(F)cc(F)c3F)n2)cn1	3.7%	13.1µM*	-12.5%	u	u	-25.9%
Cc1ccc(C(=O)Nc2nnc(-c3ccco3)o2)cc1	-3.6%	u	-23.8%	-1.1%	88.8%	0.1%
COC(=O)CNC(c1ccccc1)c1cc(Br)ccc1NC(C)=O (centres undefined)	x	0.2%	15.6%	-13.7%	3.3%	31.8%
CCN1CCN(C(c2ccc(SC)cc2)c2c(O)cc(C)n(Cc3ccco3)c2=O)CC1 (centres undefined)	3.55µM*	x	x	-7.8%	x	x
O=C(NCc1ccccc1)NC1CC2CCC(C1)N2Cc1ccco1 (centres undefined)	1.4%	-21.2%	8.5%	-15.0%	-3.6%	-10.5%
COc1ccc(/C=N/N2CCN(C)CC2)c(OC)c1OC	50.1µM*	-16.6%	0.9%	5.0%	0.0%	-7.9%
Cc1cc(C)nc(Sc2ncnc(N)c2[N+](=O)[O-])n1	3.98µM*	-2.4%	-0.1%	-3.1%	u	2.1%
Cn1c(SCC(=O)Nc2nccs2)nnc1-c1ccccn1	-15.7%	-17.0%	-0.9%	-7.1%	u	-4.0%
Cc1ccc(Cl)cc1NC(=O)C1C2CCC(O2)C1C(=O)O (centres undefined)	6.3%	198.5%	3.8%	-12.0%	-1.7%	-34.3%
CCOc1ccc(-c2nnc3ccc(SCC(=O)NCc4ccco4)nn23)cc1	14.8%	90.8%	-0.6%	1.1%	30.3%	4.4%
C[C@H](CO)N1C[C@H](C)[C@@H](CN(C)S(C)(=O)=O)Oc2ccc(NC(=O)Cn3cnnn3)cc2C1=O	x	x	-1.0%	x	x	-9.9%
COc1ccccc1CNC(=O)c1cc2ccc3ccc(C)[nH]c3c2n1	3.2%	x	x	18.5%	x	x
CCC1CN(C(=O)N2CCC(C(=O)NCCc3ccc(OC)cc3OC)CC2)c2cc(C)ccc2O1 (centres undefined)	-5.7%	x	x	-8.1%	x	x
CC(Sc1nc(=O)cc(N)n1CCc1ccccc1)C(=O)Nc1ccc(Cl)cc1 (centres undefined)	7.2%	x	x	9.5%	x	x
CCCc1ccc(C(C)NC(=S)NCc2ccc(F)cc2)cc1 (centres undefined)	u	11.7µM*	4.6%	0.7%	u	-24.9%
COc1ccc(NC(=O)CSc2ccc(-c3cccs3)nn2)cc1	7.6%	x	x	16.3%	x	x
CC(=O)Nc1ccc(S(=O)(=O)N2CCN=C2SCc2ccc(F)cc2)cc1	-7.3%	14.7µM*	x	-6.3%	u	0.9%
Cc1ccc(C)c(S(=O)(=O)N2CCN(C(C)C(=O)Nc3ccccc3-c3ccccc3)CC2)c1 (centres undefined)	8.4%	4.15µM*	-12.6%	u	9.28µM*	-6.3%
O=C(Nc1ccccn1)c1ccc(C(=O)Nc2ccccn2)cc1	6.9%	-6.3%	-4.4%	-0.8%	12.2%	-5.1%
Cc1nnc2c(N3CCN(CCO)CC3)nc3ccccc3n12	-21.6%	13.1µM*	0.5%	-14.1%	-24.5%	-23.6%
CC(C)CC(NC(=O)CCl)c1ccccc1 (centres undefined)	39.8µM*	u	13.7%	0.3%	-10.8%	-17.0%
